The supplement of paper PMC13380429
A number with no mark means an inactive call.

test system: Vero E6 infected with SARS-CoV-2; assay: SARS-CoV-2 infection rate relative to infected DMSO; higher = more infection, active = 60 or less; settings: 24 h

Compound | SARS-CoV-2 infection rate
Sc1ncnc2nc[nH]c12 [mercaptopurine] (0.833333 µM) | 108%
C=C[C@]1(C)C[C@@H](OC(=O)CSC(C)(C)CNC(=O)[C@H](N)C(C)C)[C@]2(C)[C@H](C)CC[C@]3(CCC(=O)[C@H]32)[C@@H](C)[C@@H]1O [valnemulin] (10 µM) | 116%
CCN1C(C)(C)CC(Oc2ccc(C(=O)Nc3ccc(NC(=O)Nc4cc(C(C)(C)C)on4)cc3)nc2)CC1(C)C (10 µM) | 101%
CN(C)C(=O)N[C@H]1CC[C@H](CCN2CCN(c3cccc(Cl)c3Cl)CC2)CC1 [cariprazine] (10 µM) | 113%
O=C(O)[C@@H]1C[C@@H](C2CCCCC2)CN1C(=O)CP(=O)(O)CCCCc1ccccc1 [fosinoprilat] (10 µM) | 100%
COc1ccn2ncc(-c3nc4[nH]nc(NC(=O)c5ccc(F)cc5)c4cc3F)c2c1 (10 µM) | 111%
CC(C)=CCC/C(C)=C/CC/C(C)=C/CSc1ccccc1C(=O)O [salirasib] (10 µM) | 89%
O=C(Nc1ccc(C(=O)O)c(O)c1)c1ccccc1 [benzoylpas] (10 µM) | 91.5%
O=C(O)[C@H](Cc1ccccc1)NCc1ccc(Cl)cc1 (10 µM) | 102%
CC(C)c1cc(-c2n[nH]c(=O)n2-c2ccc3c(ccn3C)c2)c(O)cc1O [ganetespib] (0.833333 µM) | 111%
COc1ncc(-c2ccc3nccc(-c4ccnnc4)c3c2)cc1NS(=O)(=O)c1ccc(F)cc1F (0.833333 µM) | 110%
COC(=O)Nc1ccc(-c2nc(N3CCOCC3)c3cnn(C4CCN(Cc5cccnc5)CC4)c3n2)cc1 (10 µM) | 104%
Cl/C=C\C[N+]12CN3CN(CN(C3)C1)C2 [1-((Z)-3-chloroallyl)-1,3,5,7-tetraazaadamantan-1-ium] (10 µM) | 99%
CN1CCC[C@@H]1CCO[C@](C)(c1ccccc1)c1ccc(Cl)cc1 [clemastine] (10 µM) | 26.5% (active)
CCn1cc(C(=O)O)c(=O)c2cc3c(cc21)OCO3 [oxolinic-acid] (10 µM) | 96%
CC(=O)Nc1c(I)c(C(=O)O)c(I)c(N(C)C(C)=O)c1I [metrizoic-acid] (10 µM) | 108%
N[C@H](C(=O)O)c1cc(O)no1 [ibotenic-acid] (10 µM) | 93%
Cc1ccc(C(=O)Nc2ccc(CN3CCN(C)CC3)c(C(F)(F)F)c2)cc1C#Cc1cnc2[nH]ncc2c1 (10 µM) | 98%
O=C(O)CNC(=O)c1ccccc1I [2-iodohippuric-acid] (10 µM) | 110%
CN/C(=N\c1ccc(C2=NNC(=O)CC2C)cc1)NC#N (stereo not given) [siguazodan] (10 µM) | 109%

Compound | SARS-CoV-2 infection rate
C[Se]C[C@H](N)C(=O)O [Se-methylselenocysteine] (10 µM) | 102%
CCCN[C@H]1CCc2nc(N)sc2C1 [pramipexole] (10 µM) | 120%
Nc1ncnc2[nH]nc(Nc3ccc(F)cc3)c12 (0.833333 µM) | 95.5%
CCn1cc(-c2ccnc3[nH]c(-c4cccc(CN(C)C)c4)cc23)c(-c2ccc(NC(=O)N(C)C)cc2)n1 (0.833333 µM) | 106%
Oc1cc2c(cc1O)CN(C(=S)NCCc1ccc(Cl)cc1)CCC2 [capsazepine] (10 µM) | 92.5%
CCN1C[C@]2(COC(=O)c3ccccc3N3C(=O)C[C@H](C)C3=O)CC[C@H](OC)[C@@]34[C@@H]5C[C@H]6[C@H](OC)[C@@H]5[C@](O)(C[C@@H]6OC)[C@](O)([C@@H](OC)[C@H]23)[C@@H]14 [methyllycaconitine] (10 µM) | 110%
COc1c(O[C@@H]2O[C@H](CO)[C@@H](O)[C@H](O)[C@H]2O)cc2c(c1OC)-c1ccc(SC)c(=O)cc1[C@@H](NC(C)=O)CC2 [thiocolchicoside] (10 µM) | 114%
COc1ccc(-c2csc(NC(=O)[C@H]3CCCCN3S(=O)(=O)c3ccc(C)cc3)n2)cc1 (10 µM) | 61.5%
CC(=O)N[C@@H](CS)C(=O)O [acetylcysteine] (10 µM) | 95.5%
CC(C)[C@H]1[C@@H]2CC[C@@H](C2)[C@@H]1N (10 µM) | 82%
COC(=O)C1=CCCN(C)C1 [arecoline] (10 µM) | 100%
Cn1nnc(-c2ccc(-c3ccc(N4C[C@H](CO)OC4=O)cc3F)cn2)n1 [tedizolid] (10 µM) | 100%
N#C/C(=C\c1ccc(O)c(O)c1)C(=O)NCc1ccccc1 (10 µM) | 98%
CC[C@]12CCCN3CCc4c(n(c5ccccc45)[C@@](O)(C(=O)OC)C1)[C@@H]32 [vincamine] (10 µM) | 99%
CN1C(=O)N(c2cc(Cl)cc(Cl)c2)C(=O)[C@]12CN(Cc1cc(C(=O)O)cs1)C[C@H]2c1ccc(C#N)cc1 (10 µM) | 92.5%
COc1cc(OC)c(NC(=O)Nc2cc(C)on2)cc1Cl (10 µM) | 87%
CC(=O)Nc1ccc(O)cc1 [paracetamol] (10 µM) | 103%
Cc1cccc(C)c1NC(=O)c1ccc(N)cc1 [ameltolide] (10 µM) | 109%
CC(C)c1nc(CN(C)C(=O)N[C@H](C(=O)N[C@@H](Cc2ccccc2)C[C@H](O)[C@H](Cc2ccccc2)NC(=O)OCc2cncs2)C(C)C)cs1 [ritonavir] (10 µM) | 104%
CS[C@H]1SC[C@H]2C(=O)N(C)[C@@H](C(C)C)C(=O)OC[C@@H](NC(=O)c3cnc4ccccc4n3)C(=O)N[C@@H](C)C(=O)N(C)[C@@H]1C(=O)N(C)[C@@H](C(C)C)C(=O)OC[C@@H](NC(=O)c1cnc3ccccc3n1)C(=O)N[C@@H](C)C(=O)N2C [echinomycin] (0.833333 µM) | 96%
